Assay results taken from ChEMBL document CHEMBL3988442, “University of Dundee, Small-Polar-MMV Screening Library” (2021).
For part of these data: Potency and affinity values are given separately.

Experiments:
Design in all cases: scale not given: direction of the effect not stated beside the values
[1] = target: Protein translocase subunit SecA (Escherichia coli (strain K12)) (UniProt P10408); assay: Assay to Identify E. coli SecA ATPase Inhibitors; type: functional; settings: 30 µM
[2] = target: T1, Ubiquitin-activating enzyme e1, putative (Leishmania donovani (strain BPK282A1)) (UniProt E9BSI1); assay: Leishmania donovani Ubiquitin Activating Enzyme (LdE1); type: functional; settings: 30 µM
T1 sequence (whole entry): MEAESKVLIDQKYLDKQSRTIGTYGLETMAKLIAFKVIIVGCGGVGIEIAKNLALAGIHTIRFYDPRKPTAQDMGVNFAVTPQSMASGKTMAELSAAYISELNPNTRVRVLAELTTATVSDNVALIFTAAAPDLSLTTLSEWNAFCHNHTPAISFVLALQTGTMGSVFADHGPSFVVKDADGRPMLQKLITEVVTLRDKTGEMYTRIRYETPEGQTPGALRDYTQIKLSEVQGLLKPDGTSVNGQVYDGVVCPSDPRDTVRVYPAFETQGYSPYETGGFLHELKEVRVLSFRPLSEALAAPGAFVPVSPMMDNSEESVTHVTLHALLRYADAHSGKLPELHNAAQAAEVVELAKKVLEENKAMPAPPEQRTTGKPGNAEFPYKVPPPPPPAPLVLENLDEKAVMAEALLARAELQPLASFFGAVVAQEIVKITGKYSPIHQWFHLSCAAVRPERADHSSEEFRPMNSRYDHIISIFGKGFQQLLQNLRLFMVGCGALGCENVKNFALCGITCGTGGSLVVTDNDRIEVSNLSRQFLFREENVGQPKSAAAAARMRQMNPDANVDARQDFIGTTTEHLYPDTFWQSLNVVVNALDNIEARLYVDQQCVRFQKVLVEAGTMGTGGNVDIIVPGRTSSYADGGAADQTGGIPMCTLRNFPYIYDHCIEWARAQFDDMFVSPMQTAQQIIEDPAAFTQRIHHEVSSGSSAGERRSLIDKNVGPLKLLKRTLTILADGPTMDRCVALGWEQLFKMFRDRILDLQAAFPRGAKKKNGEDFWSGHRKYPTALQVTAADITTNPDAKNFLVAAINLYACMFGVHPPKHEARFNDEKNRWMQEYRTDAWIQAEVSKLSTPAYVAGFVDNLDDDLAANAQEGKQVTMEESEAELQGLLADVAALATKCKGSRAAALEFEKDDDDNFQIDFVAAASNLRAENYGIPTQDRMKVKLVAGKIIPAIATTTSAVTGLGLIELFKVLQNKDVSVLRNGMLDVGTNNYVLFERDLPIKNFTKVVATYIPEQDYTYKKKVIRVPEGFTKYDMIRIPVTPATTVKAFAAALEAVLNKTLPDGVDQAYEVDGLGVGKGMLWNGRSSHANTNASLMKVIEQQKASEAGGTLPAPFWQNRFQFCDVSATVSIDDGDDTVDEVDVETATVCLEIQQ

[3] = target: Sialic acid-binding Ig-like lectin 9 (Homo sapiens) (UniProt Q9Y336); assay: Hs-Siglec9 ALPHAscreen SOP 20170721; settings: 10 µM
Sequence of Sialic acid-binding Ig-like lectin 9 (Homo sapiens) (Q9Y336 whole entry): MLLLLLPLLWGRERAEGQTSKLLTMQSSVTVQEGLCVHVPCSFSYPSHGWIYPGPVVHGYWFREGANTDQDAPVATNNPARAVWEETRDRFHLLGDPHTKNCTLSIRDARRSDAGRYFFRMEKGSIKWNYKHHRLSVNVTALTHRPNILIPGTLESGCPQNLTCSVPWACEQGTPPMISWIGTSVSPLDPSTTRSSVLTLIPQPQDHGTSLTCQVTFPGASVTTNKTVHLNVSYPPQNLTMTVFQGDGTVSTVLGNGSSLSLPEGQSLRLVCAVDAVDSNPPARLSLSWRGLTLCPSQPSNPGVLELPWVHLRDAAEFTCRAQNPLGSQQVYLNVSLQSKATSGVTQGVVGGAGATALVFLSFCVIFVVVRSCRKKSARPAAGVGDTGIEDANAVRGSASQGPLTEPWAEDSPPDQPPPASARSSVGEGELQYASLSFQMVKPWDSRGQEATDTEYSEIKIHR

Trypanosoma cruzi = assay: Trypanosoma cruzi phosphomannomutase and mannose-1-phosphate guanylyltransferase assay; type: functional; settings: 10 µM
[4] = target: T2, Arginase-2, mitochondrial (Homo sapiens) (UniProt P78540); assay: in vitro enzyme assay to detect the production of urea directly proportional to the activity of Arginase II; type: functional; settings: 33.3 µM; note: in the data most compounds retested in dose-response had high values
T2 sequence (whole entry): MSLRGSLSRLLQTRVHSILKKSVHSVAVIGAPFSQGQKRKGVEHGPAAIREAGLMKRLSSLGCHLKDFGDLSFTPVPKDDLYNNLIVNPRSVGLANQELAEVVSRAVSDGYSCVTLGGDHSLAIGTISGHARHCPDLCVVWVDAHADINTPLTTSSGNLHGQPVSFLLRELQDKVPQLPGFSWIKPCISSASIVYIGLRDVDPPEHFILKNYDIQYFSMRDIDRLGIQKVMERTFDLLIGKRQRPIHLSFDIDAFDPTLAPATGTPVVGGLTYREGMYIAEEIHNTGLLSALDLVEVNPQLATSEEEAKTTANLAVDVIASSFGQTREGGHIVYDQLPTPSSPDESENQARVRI

[5] = target: T3, Proteasome subunit beta (Trypanosoma cruzi) (UniProt O96673); assay: Trypanosoma cruzi proteasome chymotrypsin-like activity (TcProtChymo) assay.; note: in the data most compounds retested in dose-response had high values; type: functional; settings: 9.37 µM
T3 sequence (whole entry): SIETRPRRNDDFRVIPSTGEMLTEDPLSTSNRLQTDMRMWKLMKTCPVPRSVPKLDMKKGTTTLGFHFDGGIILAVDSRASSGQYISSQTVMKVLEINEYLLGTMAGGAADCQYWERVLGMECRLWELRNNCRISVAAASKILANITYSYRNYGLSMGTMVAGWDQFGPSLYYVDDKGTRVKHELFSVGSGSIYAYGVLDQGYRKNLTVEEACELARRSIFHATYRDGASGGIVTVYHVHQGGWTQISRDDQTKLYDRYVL

Homo sapiens = species: Homo sapiens; assay: To identify inhibition of the IFN signalling (Jak-Stat) pathway via expression of an eGFP reporter gene under the control of an IFN-stimulated response element (ISRE) containing MxA promoter.; type: functional; settings: 30 µM
[6] = target: T4, Tyrosyl-tRNA synthetase, putative (Trypanosoma cruzi (strain CL Brener)) (UniProt Q4DSP6); assay: Trypanosoma cruzi tyrosyl tRNA synthetase (TcYRS) _High Tyrosine SOP; type: functional; settings: 30 µM; note: in the data most compounds retested in dose-response had high values
T4 sequence (whole entry): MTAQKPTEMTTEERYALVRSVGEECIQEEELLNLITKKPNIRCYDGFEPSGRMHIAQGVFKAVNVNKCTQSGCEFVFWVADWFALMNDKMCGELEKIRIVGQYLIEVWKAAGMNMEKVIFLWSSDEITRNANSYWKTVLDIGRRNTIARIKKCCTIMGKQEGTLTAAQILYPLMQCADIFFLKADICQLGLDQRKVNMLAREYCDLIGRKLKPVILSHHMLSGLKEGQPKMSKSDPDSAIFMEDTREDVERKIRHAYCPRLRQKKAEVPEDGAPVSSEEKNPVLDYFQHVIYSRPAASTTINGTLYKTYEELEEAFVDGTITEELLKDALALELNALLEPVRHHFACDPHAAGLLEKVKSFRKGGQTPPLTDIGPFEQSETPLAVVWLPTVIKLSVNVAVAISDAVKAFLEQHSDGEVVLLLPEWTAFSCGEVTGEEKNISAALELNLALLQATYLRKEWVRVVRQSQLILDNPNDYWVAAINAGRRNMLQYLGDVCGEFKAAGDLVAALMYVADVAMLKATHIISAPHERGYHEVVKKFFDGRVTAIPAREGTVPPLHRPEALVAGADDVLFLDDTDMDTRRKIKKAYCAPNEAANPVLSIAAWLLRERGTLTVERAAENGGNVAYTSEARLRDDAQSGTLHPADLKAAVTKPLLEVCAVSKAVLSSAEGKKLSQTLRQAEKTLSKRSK

[7] = target: T4, Tyrosyl-tRNA synthetase, putative (Trypanosoma cruzi (strain CL Brener)); assay: Trypanosoma cruzi tyrosyl tRNA synthetase (TcYRS) SOP; type: functional; settings: 30 µM
[8] = target: Chromo domain-containing protein 1 (Saccharomyces cerevisiae (strain ATCC 204508 / S288c) (Baker's yeast)) (UniProt P32657); assay: ScCHD-1 Enzyme Inhibition Assay; type: functional; settings: 30 µM; note: in the data most compounds retested in dose-response had high values
Sequence of Chromo domain-containing protein 1 (Saccharomyces cerevisiae (strain ATCC 204508 / S288c) (Baker's yeast)) (P32657 whole entry, the tested form may be a part): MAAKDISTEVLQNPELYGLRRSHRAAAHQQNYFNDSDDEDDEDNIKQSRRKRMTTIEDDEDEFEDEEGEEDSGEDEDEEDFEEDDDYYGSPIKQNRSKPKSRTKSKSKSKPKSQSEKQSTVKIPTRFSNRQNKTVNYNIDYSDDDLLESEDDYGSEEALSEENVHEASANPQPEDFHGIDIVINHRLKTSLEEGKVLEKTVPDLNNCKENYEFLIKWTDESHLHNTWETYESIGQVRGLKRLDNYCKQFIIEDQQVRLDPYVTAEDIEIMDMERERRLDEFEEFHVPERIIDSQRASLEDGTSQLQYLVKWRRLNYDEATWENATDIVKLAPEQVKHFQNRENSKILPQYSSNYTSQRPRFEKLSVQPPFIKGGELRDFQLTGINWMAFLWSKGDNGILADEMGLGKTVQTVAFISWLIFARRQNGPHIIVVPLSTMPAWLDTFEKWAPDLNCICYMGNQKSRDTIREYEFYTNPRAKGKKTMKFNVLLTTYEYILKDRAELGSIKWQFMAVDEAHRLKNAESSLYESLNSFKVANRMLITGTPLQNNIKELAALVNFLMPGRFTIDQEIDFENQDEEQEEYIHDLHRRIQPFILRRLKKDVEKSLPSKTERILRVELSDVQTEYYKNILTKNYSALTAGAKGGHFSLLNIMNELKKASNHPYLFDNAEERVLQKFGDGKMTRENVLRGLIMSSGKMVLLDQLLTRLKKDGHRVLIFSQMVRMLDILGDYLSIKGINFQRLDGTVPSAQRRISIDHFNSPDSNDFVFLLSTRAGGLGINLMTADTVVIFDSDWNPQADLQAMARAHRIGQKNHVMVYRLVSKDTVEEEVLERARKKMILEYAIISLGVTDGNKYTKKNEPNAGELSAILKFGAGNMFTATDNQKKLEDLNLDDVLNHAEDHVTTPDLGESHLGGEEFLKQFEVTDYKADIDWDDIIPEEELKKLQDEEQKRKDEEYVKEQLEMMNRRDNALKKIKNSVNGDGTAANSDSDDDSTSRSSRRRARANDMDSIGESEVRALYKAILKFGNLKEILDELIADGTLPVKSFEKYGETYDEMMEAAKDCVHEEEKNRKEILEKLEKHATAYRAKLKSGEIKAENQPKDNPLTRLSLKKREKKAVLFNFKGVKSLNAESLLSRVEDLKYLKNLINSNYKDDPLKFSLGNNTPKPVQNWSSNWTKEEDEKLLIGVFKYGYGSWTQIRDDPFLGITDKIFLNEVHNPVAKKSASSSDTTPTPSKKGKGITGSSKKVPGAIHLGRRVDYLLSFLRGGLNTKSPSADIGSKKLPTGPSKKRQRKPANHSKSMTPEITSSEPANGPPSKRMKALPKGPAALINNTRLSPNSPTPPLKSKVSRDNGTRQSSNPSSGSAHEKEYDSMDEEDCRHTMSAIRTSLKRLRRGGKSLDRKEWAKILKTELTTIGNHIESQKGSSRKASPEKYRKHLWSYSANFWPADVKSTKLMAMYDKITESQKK

Sequence of Protein translocase subunit SecA (Escherichia coli (strain K12)) (P10408 whole entry): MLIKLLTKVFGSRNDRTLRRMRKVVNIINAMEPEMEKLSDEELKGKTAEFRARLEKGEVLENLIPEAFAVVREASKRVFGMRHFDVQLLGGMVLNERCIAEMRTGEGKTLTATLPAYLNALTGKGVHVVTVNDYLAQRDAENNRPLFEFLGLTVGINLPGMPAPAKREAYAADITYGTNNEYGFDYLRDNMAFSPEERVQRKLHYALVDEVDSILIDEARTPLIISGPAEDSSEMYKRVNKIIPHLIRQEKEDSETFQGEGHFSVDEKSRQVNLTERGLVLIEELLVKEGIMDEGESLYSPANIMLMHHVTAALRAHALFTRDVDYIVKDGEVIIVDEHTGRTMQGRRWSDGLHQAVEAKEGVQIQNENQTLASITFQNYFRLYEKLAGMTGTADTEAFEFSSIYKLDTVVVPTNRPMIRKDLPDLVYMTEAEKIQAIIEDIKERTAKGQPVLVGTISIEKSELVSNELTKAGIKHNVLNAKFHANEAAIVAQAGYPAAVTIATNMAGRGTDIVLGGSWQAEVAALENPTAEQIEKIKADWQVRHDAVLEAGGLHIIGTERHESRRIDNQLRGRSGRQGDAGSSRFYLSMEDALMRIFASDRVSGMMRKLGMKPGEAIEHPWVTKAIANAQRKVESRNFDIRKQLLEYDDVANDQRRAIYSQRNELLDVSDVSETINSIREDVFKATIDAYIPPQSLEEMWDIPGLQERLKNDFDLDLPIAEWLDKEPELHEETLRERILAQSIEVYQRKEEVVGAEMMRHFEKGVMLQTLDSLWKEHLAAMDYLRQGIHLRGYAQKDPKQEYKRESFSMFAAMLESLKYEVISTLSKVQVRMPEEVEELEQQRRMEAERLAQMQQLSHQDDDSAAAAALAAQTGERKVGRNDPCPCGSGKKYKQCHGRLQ

SMILES | Percent Effect [1] | Percent Effect [2] | Percent Effect [3] | Percent Effect (Trypanosoma cruzi) | Percent Effect [4] | Percent Effect [5] | Percent Effect (Homo sapiens) | Percent Effect [6] | Percent Effect [7] | Percent Effect [8]
CC(=O)N1CCC(c2cc(C(F)(F)F)n3ccnc3n2)CC1 | -2.29% | 9.33% | -6.3% | 0.789% | 0.443% | 16.1% | 6.98% | 7.41% | -25% | -32.2%
CC(C)CN(Cc1nc2c(cnn2C)c(=O)[nH]1)C(C)C | -1.52% | 10.3% | -1.47% | 5.92% | 7.38% | -3.5% | -18.2% | 5.26% | 18.1% | 0.0184%
Cc1[nH]c2ccccc2c1-c1ccnc(NC[C@H](O)CO)n1 | -3.38% | 5.33% | -5% | -8.23% | -5.32% | 8.23% | 23.4% | -1.58% | -7.69% | -13.5%
Cc1cnn(CC2CCCN2C(=O)c2cc3c(F)cccc3[nH]2)c1 (stereo not given) | -2.09% | 5.2% | 8.2% | -5.6% | -2.66% | 2.81% | 26.7% | 1.96% | 11.8% | -1.7%
OC(CN1CCOCC1)CN1CCc2c(ncn2C2CC2)C1 (stereo not given) | -2.85% | 26.7% | -6.52% | -1.21% | -4.88% | 14.3% | 17.9% | 1.58% | 7.69% | -10.6%
Cc1cncc(C2CCCN(C(=O)c3c[nH]c(=O)[nH]c3=O)C2)n1 (stereo not given) | 0.496% | 9.33% | -0.809% | -4.14% | 0.885% | 7.06% | 6.63% | 4.23% | 10% | -18.3%
c1cnnc(N2CCCC2CNCc2nc(C3CC3)no2)c1 (stereo not given) | -0.891% | -7.69% | 1.93% | 12.1% | 1.64% | 1.11% | -18.5% | 6.22% | 6.02% | 8.01%
COCCN1CCCN(C(=O)NC(C)Cn2ccnc2)CC1 (stereo not given) | 0.718% | 13% | 12.5% | 0.56% | -4.71% | -0.702% | 8.17% | 0% | 18.8% | -5.5%
C[C@@H]1CN(C(=O)c2cccs2)C[C@]12CCN(CCN(C)C)C2=O | -6.68% | 9.09% | 2.17% | -6.57% | 0.457% | 9.87% | 18% | 0.966% | -5% | -8.48%
Cc1cc2c(cc1C(=O)N1CC[C@H](CO)[C@@H](O)C1)OCCO2 | -9.1% | 2.7% | 2.86% | 4.37% | 1.05% | 8.22% | -0.0662% | 4.79% | 12.2% | -4.74%
Cc1cn[nH]c1C1CCCCN1C(=O)CCN1CCCCCC1 (stereo not given) | 0.428% | 4% | -1.68% | -7.89% | 1.77% | 10% | 10.3% | 2.12% | 5% | -25%
Cc1noc(C2CCN(C(=O)c3ccc(N(C)C)nc3)CC2)n1 | -1.18% | 12.8% | -5.05% | 3.29% | 1.23% | -0.0853% | 13.1% | 8.13% | 20.5% | -1.36%
COCc1nc(C(=O)NS(=O)(=O)c2ccc(C)s2)cs1 | -1.18% | -5.13% | -1.4% | -5.35% | 6.56% | -7.25% | 18.7% | 1.44% | 1.21% | -0.772%
COc1ccccc1CCN(C)C(=O)NC(C)c1nncn1C (stereo not given) | -6.85% | 10.7% | 12.9% | -1.21% | 0% | 16.2% | -2.26% | 2.63% | 5.13% | -8.54%
CN(C(=O)CN1CCOC(Cn2cccn2)C1)c1nccs1 (stereo not given) | -7.38% | 18.2% | 0.761% | 4.29% | -4.71% | 11.8% | -5.33% | 3.92% | 21.2% | -15%
Cn1cc(CN2CCCC3(CCCN3S(C)(=O)=O)C2)cn1 (stereo not given) | -3.74% | 9.09% | -4.49% | -4.77% | 2.02% | 12.3% | -3.8% | 5.79% | 10.3% | 1.97%
COc1cccc(CNc2cnn(C)c(=O)c2Cl)c1 | -6.48% | 0% | 3.58% | -1.21% | 6.65% | 3.48% | 55.5% | 2.63% | 5.13% | -5.75%
Cc1cc(OCC(=O)N2CCCC(c3ccn[nH]3)C2)no1 (stereo not given) | -3.04% | 5.33% | 5.5% | -5.62% | 3.55% | 6.36% | 3.56% | 3.68% | 7.69% | -8.42%
COc1cc(S(=O)(=O)N2CCc3ccc(F)cc32)cc(C(=O)O)c1OC | -7.45% | 10.7% | 12.6% | -1.21% | 0% | 6.02% | 4.5% | -3.68% | -5.13% | -15.2%
Cc1cncc(C2CCCN(C(=O)c3cccn3C)C2)n1 (stereo not given) | -1.26% | 17.3% | -0.809% | 1.97% | 1.33% | 13.3% | -5.79% | 7.41% | 12.5% | -25%
Fc1cnc(N2CCOCC3(CCCN(c4nncs4)C3)C2)nc1 (stereo not given) | -8.43% | 6.49% | -1.88% | -2.63% | -5.26% | 10.5% | -23.8% | 1.58% | 7.69% | 0.128%
CN(C)CC(=O)N1C[C@H]2CCC[C@@]2(COc2ccccn2)C1 | -8.78% | 1.3% | 1.97% | -2.82% | -4.86% | 11.9% | 7.53% | -0.526% | 5.13% | -0.114%
CCC(=O)N1CCC(O)(c2ncc(OC)nc2OC)CC1 | -1.18% | 9.33% | 3.93% | -3.55% | 3.1% | 9.03% | 8.31% | 5.29% | 7.5% | -17.1%
O=C(c1ccnnc1)N1C[C@@H](OCC2CCOCC2)[C@H]2OCCC[C@H]21 | -4.07% | 1.3% | 6.81% | 5.55% | 14.6% | 0.618% | -6.79% | 0.526% | 7.69% | 96%
